Test results from PubChem BioAssay AID2284173 (EPA ToxCast).
The source made the active and inactive calls. The calls were made as follows: active = hit-call score of the fitted dose curve at least 0.9, where 1 is the maximum; inactive = score below 0.9.

System: rat KATP Antagonism, gene 24521
Assay: ERF_FR_IC_rKCNJ1: Eurofins (ERF) Potassium Ion Channel Mass Spectrometry Ligand Binding LeadHunter Assay for rat KATP Antagonism
Method: ERF_FR_IC_rKCNJ1 is a biochemical, single-readout assay that uses extracted gene-proteins in a cell-free assay. Measurements were taken 1 hour after chemical dosing in a 96-well plate. See KATP Rat Potassium Ion Channel Binding (Antagonist Radioligand) Assay, Cerep.ERF_FR_IC_rKCNJ1 is an assay component calculated from the ERF_FR_IC_rKCNJ1 assay. It is designed to measure radioligand binding using a type of binding reporter as detected by scintillation counting with radiometry technology.Data from the assay component ERF_FR_IC_rKCNJ1 was analyzed at the assay endpoint, ERF_FR_IC_rKCNJ1, in the positive analysis fitting direction relative to DMSO as the negative control and baseline of activity. Using a type of binding reporter, loss-of-signal activity can be used to understand changes in binding as they relate to gene KCNJ1. To generalize the intended target to other relatable targets, this assay endpoint is annotated to the ion channel intended target family, where the subfamily is voltage gated (Potassium).
Rat cells are incubated for 60 minutes at room temprature with Glibenclamide (0.07 nM) as ligand and Glibenclamide-d3 (30nM) as control inhibitor. Test Sample Requirements: Minimum for 1) Screen: 60 ul of 10 mM stock -OR- 1 mg (pre-weighed) for 10 uM final testing. 2) Dose Response: 90 ul of 10 mM stock -OR- 1 mg (pre-weighed) for a top concentration at 10 uM.

SMILES	AC50
O=C(/C=C/c1ccc(O)cc1)CC(=O)/C=C/c1ccc(O)cc1	880 nM (active)
